# PubChem BioAssay
# Unmarked numbers belong to inactive results. For some assays here: Results with a measured potency or affinity are listed apart. Active and inactive are the calls of the source. Unless noted, the rule behind the calls is not given here.
# Experiments:
# [1] = antimalarial activity against Dd2 strain (AID 2302;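 active = growth inhibition above 50% at the single 2 µM test dose, taken to imply half-maximal potency below 2 µM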;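 note: 0% = DMSO untreated growth and 100% = chloroquine plus artemisinin killed control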); details: P. falciparum Dd2 in RBCs, LDH growth readout, 72 h; at 2 µM; hits give high values
# [2] = human hepatoma cell viability loss – ATP luminescence, cytotoxicity control for P. falciparum antimalarial project, primary screen (AID 2303;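 active = inhibition above 50%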;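 note: 0% = DMSO wells and 100% = digitonin-killed cells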); details: HepG2 viability, 24-48 h, at 10 µM, hits give high values
# [3] = target: L-lactate dehydrogenase (Plasmodium falciparum (isolate CDC / Honduras)) (UniProt Q27743); assay: PfLDH activity inhibition – cell lysate, 3D7 strain, counter-screen for P. falciparum growth inhibition project (AID 2304);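 note: 0% = vehicle and 100% = reference inhibitor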; details: P. falciparum 3D7 crude extract, LDH APAD/NBT absorbance; at 2 µM; hits give high values
# L-lactate dehydrogenase (Plasmodium falciparum (isolate CDC / Honduras)), sequence (Q27743 whole entry, looked up): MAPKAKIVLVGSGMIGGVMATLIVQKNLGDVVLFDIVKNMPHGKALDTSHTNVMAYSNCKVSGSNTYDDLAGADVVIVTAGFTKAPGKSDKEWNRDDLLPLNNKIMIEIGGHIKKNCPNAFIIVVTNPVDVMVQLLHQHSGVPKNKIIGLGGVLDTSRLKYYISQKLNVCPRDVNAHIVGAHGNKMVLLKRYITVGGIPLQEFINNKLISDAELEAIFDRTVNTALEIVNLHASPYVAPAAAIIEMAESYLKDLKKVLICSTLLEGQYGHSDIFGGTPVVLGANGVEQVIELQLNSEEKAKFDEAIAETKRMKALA
# [4] = inhibition of 3D7 malaria parasite growth – strain 3D7 (AID 2306);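 note: 0% = DMSO wells and 100% = chloroquine plus artemisinin control wells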; details: P. falciparum 3D7 erythrocytic growth, LDH absorbance, 72 h; at 2 µM; hits give high values
# [5] = target: Calcium-dependent protein kinase 1 (Plasmodium falciparum (isolate 3D7)) (UniProt P62344); assay: PfCDPK1 kinase inhibitors, biochemical, TCAMS library (AID 1159585; cut-off not given, nearly all actives have IC50 up to about 0.98 µM;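 note: inhibitors leave more ATP so luminescence rises with inhibition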); details: recombinant PfCDPK1, Kinase-Glo ATP depletion luminescence
# Calcium-dependent protein kinase 1 (Plasmodium falciparum (isolate 3D7)), sequence (P62344 whole entry, looked up): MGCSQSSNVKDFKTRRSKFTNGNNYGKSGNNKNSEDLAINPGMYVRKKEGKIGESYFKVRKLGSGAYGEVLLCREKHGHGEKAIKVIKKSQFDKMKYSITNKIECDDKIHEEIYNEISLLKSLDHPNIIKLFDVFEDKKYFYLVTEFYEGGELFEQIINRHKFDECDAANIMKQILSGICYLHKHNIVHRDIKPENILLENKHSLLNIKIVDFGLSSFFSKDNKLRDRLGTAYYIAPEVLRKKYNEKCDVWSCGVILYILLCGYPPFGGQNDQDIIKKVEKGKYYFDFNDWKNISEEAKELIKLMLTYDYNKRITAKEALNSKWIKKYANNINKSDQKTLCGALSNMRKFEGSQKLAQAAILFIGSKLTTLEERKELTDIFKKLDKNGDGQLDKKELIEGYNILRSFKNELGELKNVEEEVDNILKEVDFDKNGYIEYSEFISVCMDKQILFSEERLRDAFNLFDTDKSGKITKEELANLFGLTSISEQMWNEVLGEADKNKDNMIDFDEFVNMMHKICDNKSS
# [6] = target: Plasmodium falciparum protein kinase 6 (PK6, PF3D7_1337100) (UniProt Q8IDW1); assay: PfPK6 kinase inhibitors, biochemical, TCAMS library (AID 1159586); details: recombinant PfPK6, Kinase-Glo ATP depletion luminescence
# Plasmodium falciparum protein kinase 6 (PK6, PF3D7_1337100), sequence (Q8IDW1 1-305): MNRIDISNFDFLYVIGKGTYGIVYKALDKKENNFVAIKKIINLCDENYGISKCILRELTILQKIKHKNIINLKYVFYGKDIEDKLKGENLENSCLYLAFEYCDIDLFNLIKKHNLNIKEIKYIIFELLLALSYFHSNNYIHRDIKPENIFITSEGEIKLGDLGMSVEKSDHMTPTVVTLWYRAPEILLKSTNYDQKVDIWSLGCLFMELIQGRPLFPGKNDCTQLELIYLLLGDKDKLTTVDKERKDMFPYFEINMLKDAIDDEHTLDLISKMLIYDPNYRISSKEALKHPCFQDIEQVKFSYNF
# [7] = target: Protein kinase 7 (PK7), Plasmodium falciparum 3D7 (PF3D7_0213400) (UniProt Q7YTF7); assay: inhibition of Plasmodium PK7 catalytic activity – biochemical, TCAMS antimalarial set, Kinase-Glo luminescence (AID 1159587); details: recombinant PfPK7, Kinase-Glo ATP depletion luminescence
# Protein kinase 7 (PK7), Plasmodium falciparum 3D7 (PF3D7_0213400), sequence (Q7YTF7 1-343): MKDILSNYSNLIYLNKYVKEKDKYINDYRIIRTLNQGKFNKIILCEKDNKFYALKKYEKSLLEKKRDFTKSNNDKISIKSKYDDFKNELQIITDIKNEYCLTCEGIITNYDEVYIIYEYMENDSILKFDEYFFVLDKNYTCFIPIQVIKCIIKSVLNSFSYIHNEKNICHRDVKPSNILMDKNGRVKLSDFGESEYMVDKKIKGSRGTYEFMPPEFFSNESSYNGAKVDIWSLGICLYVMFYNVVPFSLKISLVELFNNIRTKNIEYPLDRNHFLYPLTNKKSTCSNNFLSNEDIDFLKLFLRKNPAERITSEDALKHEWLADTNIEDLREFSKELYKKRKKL
# [8] = target: Calcium-dependent protein kinase 4 (Plasmodium falciparum (isolate 3D7)) (UniProt Q8IBS5); assay: PfCDPK4 kinase inhibitors, biochemical, TCAMS library (AID 1159588; cut-off not given, nearly all actives have IC50 up to about 0.91 µM); details: recombinant PfCDPK4, Kinase-Glo ATP depletion luminescence
# Calcium-dependent protein kinase 4 (Plasmodium falciparum (isolate 3D7)), sequence (Q8IBS5 whole entry, looked up): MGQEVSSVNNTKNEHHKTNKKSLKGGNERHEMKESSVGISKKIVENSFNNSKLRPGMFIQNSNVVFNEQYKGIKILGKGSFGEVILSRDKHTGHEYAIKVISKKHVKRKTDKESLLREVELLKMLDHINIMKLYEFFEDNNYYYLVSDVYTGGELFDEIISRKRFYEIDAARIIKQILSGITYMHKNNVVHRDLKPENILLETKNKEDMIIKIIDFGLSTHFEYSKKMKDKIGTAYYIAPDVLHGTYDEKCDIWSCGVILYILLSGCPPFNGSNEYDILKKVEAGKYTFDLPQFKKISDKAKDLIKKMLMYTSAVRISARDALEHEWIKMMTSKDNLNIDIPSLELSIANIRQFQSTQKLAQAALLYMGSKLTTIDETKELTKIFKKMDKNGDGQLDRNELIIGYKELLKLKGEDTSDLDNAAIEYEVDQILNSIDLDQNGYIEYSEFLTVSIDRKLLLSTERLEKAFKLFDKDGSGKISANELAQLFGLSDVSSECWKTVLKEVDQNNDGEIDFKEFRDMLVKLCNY
SMILES,growth inhibition [1],inhibition [2],inhibition [3] [%],growth inhibition [4],outcome [5],outcome [6],outcome [7],outcome [8]
CCOCCCn1c(=N)c(C(=O)NCc2ccc(F)cc2)cc2c(=O)n3cccc(C)c3nc21,40%,21%,5,101% (active),inactive,inactive,inactive,inactive
Cc1nc(-c2ccc3c(c2)CCN(CCC2CCC(NC(=O)c4cc5cccc(Cl)c5[nH]4)CC2)CC3)no1 (configuration not stated),46%,36%,2,100% (active),inactive,inactive,inactive,inactive
CCCC(CNCc1cccc(OC(F)(F)C(F)F)c1)CNc1cc(=O)c2ccccc2[nH]1 (configuration not stated),94% (active),-1%,1,101% (active),inactive,inactive,inactive,inactive
CCCN(Cc1nnc(-c2cccs2)o1)C(=O)CSc1nnnn1-c1cc(C)cc(C)c1,71% (active),2%,8,92% (active),inactive,inactive,inactive,inactive
COc1nc2c(CCN3CCC(NCc4ccc5c(c4)NCCO5)CC3)c(Cl)cnc2cc1F,98% (active),23%,1,102% (active),inactive,inactive,inactive,inactive
Cc1cc(N[C@@H](CC(C)C)C(=O)NCCOc2ccccc2)nc(NCC2CCCCC2)n1,53% (active),24%,-1,97% (active),inactive,inactive,inactive,inactive
CN(C)CCCOc1cccc(CCNCc2cccc(Oc3ccc(Cl)cc3)c2)c1,67% (active),72% (active),-3,93% (active),inactive,inactive,inactive,inactive
Clc1ccc(C2CCN(CCCOc3ccc4c(c3)CCNCC4)CC2)cc1,28%,93% (active),-8,98% (active),inactive,inactive,inactive,inactive
COc1ccc(NC(=O)C2c3ccccc3C(=O)N(C3CCCC3)C2c2cccs2)cc1 (configuration not stated),75% (active),0%,-1,93% (active),inactive,inactive,inactive,inactive
CCCCCN1CCCN(Cc2cccc(NC(=O)c3ccc(-c4ccccc4)cc3)c2)CC1,15%,23%,6,95% (active),inactive,inactive,inactive,inactive
Cc1nnnn1-c1ccc(C(=O)N2CCC3(CC2)CN(Cc2ccc(Cl)c(Cl)c2)C(=O)O3)cc1,99% (active),2%,2,101% (active),inactive,inactive,inactive,inactive
Cc1ccc2c(OCCN3CCC(Cc4ccc5c(c4)NC(=O)CO5)CC3)cc(F)cc2n1,21%,24%,-2,89% (active),inactive,inactive,inactive,inactive
O=C(Nc1cccc(C(F)(F)F)c1)NC1CCN(c2ccnc3ccccc23)C1 (configuration not stated),69% (active),23%,-2,101% (active),inactive,inactive,inactive,inactive
CC(C)N(Cc1ccc(-c2ccc(C(F)(F)F)cc2)cc1)C(=O)Cn1c(SCc2cccc(F)c2F)cc(=O)c2cc(CN3CCCCC3)ccc21,59% (active),97% (active),-8,103% (active),inactive,inactive,inactive,inactive
CCOC(=O)c1[nH]c(-c2cc(Cl)nc(Cl)c2)nc1NC(=S)NCCCN1CCOCC1,71% (active),13%,3,89% (active),inactive,inactive,inactive,inactive
CCC[C@@H]([C@@H](CC1CCCCC1)C(=O)N[C@H](C(=O)Nc1nccs1)C(C)(C)SCCNC(=O)OCC)N(O)C=O,98% (active),45%,0,99% (active),inactive,inactive,inactive,inactive
COc1cc(NC(=O)c2ccc3oc4ccccc4c3c2)ccc1OCCN1CCCCC1,11%,12%,-4,89% (active),inactive,inactive,inactive,inactive
O=C(N[C@@H](CC1CCCCC1)C(=O)NCCN1CCCC1)c1ccc(O)c(-c2ccc(Cl)c(Cl)c2)c1,99% (active),16%,2,99% (active),inactive,inactive,inactive,inactive
O=S(=O)(Nc1ccc(CCN2CCCCC2CCN2CCCC2)cc1)c1ccc(-c2ccccc2)cc1 (configuration not stated),18%,18%,-1,98% (active),inactive,inactive,inactive,inactive
